An excerpt weighted towards active compounds, which were near 0.45% of everything screened.
FMDV FLuc: Primary qHTS Assay for Foot and Mouth Disease Virus Antivirals against NCGC Sytravon and CBC Compound Libraries: Firefly Luciferase Signal; FMDV antiviral cell assay, firefly luciferase signal; Potency, µM (titrated, usually from 57.5 µM), for the others: at the top dose activity change, negative = inhibition, hits mostly inhibitors; 0.23% of 120,000 active; AID 1745856, 2022; further: nearly all actives have a fitted effect of over 60% in size
FMDV Renilla: Primary qHTS Assay for Foot and Mouth Disease Virus Antivirals against NCGC Sytravon and CBC Compound Libraries: Renilla Luciferase Signal | 0.32% of 120,000 active | Potency, µM (titrated, usually from 57.5 µM), for inactives: top-dose activity change, negative = inhibition, actives largely listed as inhibitors | FMDV replicon cells, Renilla luciferase signal; further: nearly all actives have a fitted effect of over 55% in size
The depositor's hits bear a star; u = inconclusive. The call rests on the fitted dose curve. On the % scale 0 is the no-effect control and ±100 the full control effect; potency means the concentration at half of the fitted maximal effect.

SMILES	FMDV FLuc	FMDV Renilla
Cc1cc(C(=O)NNC(=S)NC(C)C)cs1	50%	4%
CCCCOC(=O)c1cccc(NC(=O)c2cc3ccccc3o2)c1	8.9µM*	-13%
O=C(NCCO)c1nc(-c2ccc3[nH]ccc3c2)no1	128%	5%
CCCn1c(=O)[nH]c(=O)c2c1nc(-c1ccc(OCCC(C)C)cc1)n2CCOC	-7%	-15%
Cc1ccc(Cl)cc1-n1nnc(-c2nsc(NC(=O)c3ccccc3Cl)n2)c1C	111%	-15%
Cc1cccc(N2CCN(S(=O)(=O)c3csc(C(N)=O)c3)CC2)c1C	13µM*	8.9µM*
CCOC(=O)C1CCCN(S(=O)(=O)c2ccc3c(c2)CCCN3C(C)=O)C1 (stereo not drawn)	-32%	151%
Cc1ccc2oc(C(=O)N3CCC(c4nc5ccccc5s4)CC3)c(C)c2c1	-6%	-16%
CCOc1ccc(C(=O)Nc2ccc3nc(SCC(=O)N(C)c4ccccc4)sc3c2)cc1	7.9µM*	u
Cc1ccc(-n2nnnc2Sc2nnnn2-c2ccccc2)c(C)c1	u	25µM*
COC(=O)c1cn(CC(=O)Nc2ccc(C)cc2)c2ccccc12	89%	-2%
CC(=O)c1cccc(NC(=O)Nc2cccc(Br)c2)c1	11%	2%
Fc1ccc(COc2cccc(CNCC3CCNCC3)c2)cc1	u	32µM*
CNc1snc(C)c1C(=O)OCc1csc(-c2ccc(F)cc2)n1	u	0.71µM*
C=C(C)COc1ccc2c(=O)c(Oc3ccc(OC)cc3)c(C)oc2c1	46%	22%
O=C(Nc1cccc(S(=O)(=O)N2CCCCC2)c1)c1ccc(OCc2cn3ccccc3n2)cc1	0%	0%
CCN(CC)C(=O)CSc1nc(-c2ccc(OC)cc2)nc2c1COC(C)(C)C2	-3%	27%
CC(=O)c1ccc(S(=O)(=O)N2CCn3cccc3C2c2ccc(F)c(F)c2)cc1 (stereo not drawn)	-9%	23%
COc1ccc(OCC(=O)Nc2cc(OC)ccc2OC)cc1	37%	4%
O=C(Nc1cc(C(F)(F)F)ccc1Cl)C1=C(c2ccccc2)S(=O)(=O)CCO1	4%	-31%
CN(CC(=O)Nc1ccc(F)c(F)c1)S(=O)(=O)Cc1ccccc1C#N	11%	97%
COc1ccc(NC(=O)CNC(=O)Cn2ccc3ccccc3c2=O)cc1OC	-18%	-7%
CCOc1ccc(C(=O)Nc2ccc3oc(-c4ccncc4)nc3c2)cc1Br	u	6.3µM*
CN(CCOc1ccc(F)cc1)Cc1nc(N)nc(N(C)C)n1	3%	-5%
COc1ccc(-c2noc(CCCC(=O)Nc3ccc(S(=O)(=O)N4CCCCCC4)cc3)n2)cc1	32µM*	u
SMILES	FMDV FLuc	FMDV Renilla
O=C(Nc1ccc(N2CCCC2=O)cc1)c1nn(-c2ccccc2)c(=O)c2ccccc12	-4%	7%
Clc1ccc(/C=N/Nc2ccc(Cl)c(Cl)c2)cc1Cl	93%	10%
Nc1nccnc1C(=O)NCc1ccnc(Oc2ccc(F)cc2)c1	u	13µM*
COc1ccccc1-c1nn2c(=O)cc(CN3CCN(C(=O)Nc4ccc(C)cc4Cl)CC3)nc2s1	1%	-14%
COc1ccc(-c2csc3ncnc(N4CCN(Cc5ccccc5)CC4)c23)cc1	15%	-7%
CCN1CCN(c2oc(-c3ccc(F)cc3)nc2C#N)CC1	22%	3%
